In the supplement of paper PMC7156485:

Key:
Conditions in all cases: concentration: 10 µM; 24 h
HCC1569 [1] = assay: cell number relative to DMSO (% of DMSO); higher = more cells (less growth inhibition / toxicity)
In short: (§1)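 Treatment: HCC1569 and TDF cells, 800 per well in 384-well plates with RPMI and 10% FBS, were given compounds at 10 µM for 24 h at 37 °C, in triplicate. Readout: after 3.7% formaldehyde fixation, cells were stained with a rabbit anti-H1.0 antibody, an AlexaFluor 647 secondary and DAPI. Reported values are H1.0 nuclear intensity or cell number as percent of the plate control, taken as the median of replicates, with positional smoothing for HCC1569.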

TDF [2] = assay: as above
In short: as §1

TDF [3] = assay: H1.0 immunofluorescence intensity relative to DMSO (% of DMSO); higher = stronger H1.0 induction, active = 120 or more
In short: as §1

HCC1569 [4] = assay: H1.0 immunofluorescence intensity relative to DMSO (% of DMSO); higher = stronger H1.0 induction, active = 140 or more
In short: as §1
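Wherever H1.0 immunofluorescence intensity relative to DMSO is given: TDF is a line of transformed human dermal fibroblasts of mesenchymal origin.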
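Wherever cell number relative to DMSO is given: TDF denotes transformed human dermal fibroblasts of mesenchymal origin.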

Row | SMILES | cell number (HCC1569 [1]) | cell number (TDF [2]) | H1.0 immunofluorescence intensity (TDF [3]) | H1.0 immunofluorescence intensity (HCC1569 [4])
1 | O=P1(NCCCl)OCCCN1CCCl (stereo unspecified) [Ifosfamide] | 103 | 105 | 97.2 (inactive) | 112 (inactive)
2 | C[N+](C)(C)CC(=O)O.[Cl-] [Betaine hydrochloride] | 104 | 113 | 89.4 (inactive) | 82.7 (inactive)
3 | COc1ccccc1N1CCNCC1.Cl [1-(2-Methoxyphenyl)piperazine hydrochloride] | 105 | 113 | 96.4 (inactive) | 98.8 (inactive)
4 | N#CC(OC1OC(COC2OC(CO)C(O)C(O)C2O)C(O)C(O)C1O)c1ccccc1 (stereo unspecified) [Amygdalin] | 103 | 91.7 | 100 (inactive) | 90.7 (inactive)
5 | C[Se]CC(N)C(=O)O.Cl (stereo unspecified) [Se-(methyl)selenocysteine hydrochloride] | 99.6 | 90.3 | 99 (inactive) | 98.1 (inactive)
6 | CCn1cc(C(=O)O)c(=O)c2cc3c(cc21)OCO3 [Oxolinic acid] | 100 | 109 | 104 (inactive) | 101 (inactive)
7 | CN1CC(C(=O)NC2(C)OC3(O)C4CCCN4C(=O)C(Cc4ccccc4)N3C2=O)CC2c3cccc4[nH]cc(c34)CC21.CS(=O)(=O)O (stereo unspecified) [Dihydroergotamine mesylate] | 98.8 | 102 | 92.6 (inactive) | 105 (inactive)
8 | CC1OC(C[N+](C)(C)C)CS1.[I-] (stereo unspecified) [OXA-22 iodide] | 99.8 | 116 | 97.2 (inactive) | 95.2 (inactive)
9 | CCNC1=Nc2ccc(Cl)cc2C(C)(c2ccccc2)O1.Cl (stereo unspecified) | 92.5 | 105 | 97.3 (inactive) | 141 (active)
